These results are taken from PubChem BioAssay AID1851 (National Center for Advancing Translational Sciences (NCATS), 2009).

Each structure is given as a SMILES string. The whole screen tested about 16,000 compounds, of which about 5,100 (32%) were called active. Inconclusive results (about 25%) are left out. The call rests on the fitted dose curve; in most records, active means well fitted curve in the direction sought with a large enough effect; inconclusive means small, poorly fitted or top-dose-only effect, or effect the other way; inactive means no such curve, though single readings can be large or run the other way. This is one part of the list.
On the % scale 0 is the no-effect control and ±100 the full control effect.

Chain of Cytochrome P450 3A4 (Homo sapiens) (P08684 whole entry, looked up): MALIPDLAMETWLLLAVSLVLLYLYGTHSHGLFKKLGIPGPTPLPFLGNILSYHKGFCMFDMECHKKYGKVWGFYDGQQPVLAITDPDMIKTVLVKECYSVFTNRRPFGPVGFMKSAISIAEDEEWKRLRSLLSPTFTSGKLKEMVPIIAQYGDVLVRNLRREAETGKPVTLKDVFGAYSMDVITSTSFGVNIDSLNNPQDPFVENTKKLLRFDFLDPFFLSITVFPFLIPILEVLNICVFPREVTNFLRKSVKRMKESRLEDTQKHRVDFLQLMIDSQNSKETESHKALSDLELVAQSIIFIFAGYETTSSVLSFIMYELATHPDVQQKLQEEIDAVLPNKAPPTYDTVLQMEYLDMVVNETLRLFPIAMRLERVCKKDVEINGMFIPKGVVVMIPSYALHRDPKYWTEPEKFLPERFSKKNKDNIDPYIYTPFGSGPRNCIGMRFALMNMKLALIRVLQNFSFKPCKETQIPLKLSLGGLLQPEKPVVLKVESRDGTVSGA

The assay concerns the target Cytochrome P450 3A4 (Homo sapiens) (UniProt P08684). The assay can be described thus: Cytochrome panel assay with activity outcomes. As to conditions: recombinant CYP, pro-luciferin dealkylation, luminescence, p450-cyp3a4; series mostly up to 57.1 µM; activity, negative = inhibition: at the top concentration.
As usually defined, the AC50 is the concentration at which the activity in the assay is half-maximal. Consider `CCC1(C)Nc2ccccc2C(=O)N1O` (centres undefined), for which the AC50 entry was “inactive”. For the compound `O=C(NC(=S)Nc1cccc(Cl)c1N1CCCC1)c1ccc(-c2cccc([N+](=O)[O-])c2)o1`, the AC50 is 4.47 µM (active). As for `Cc1ccc(C(=O)NNC(=S)NC(=O)c2ccc(Cl)cc2)cc1`, the AC50 was 14.1 µM (active). Same read-out and setting: next, `CS(=O)(=O)Nc1cccc(-c2nc(NCc3cccnc3)c3ccccc3n2)c1`: 2 µM (active). `Nc1ccc(N2CCN(C(=O)c3ccco3)CC2)cc1`: the “activity, negative = inhibition” value was -20.2% (inactive).

On to `COc1cc2nc(N3CCN(C(=O)OCc4ccccc4)[C@H](C(=O)NC(C)(C)C)C3)nc(N)c2cc1OC`, for which the AC50 is 3.98 µM (active). Take `CCc1cc2c(nc1CC)CCN(CC/C(C)=N/O[C@@H](C)c1cn([C@@H]3COC[C@@H]3O)nn1)C2`: the “activity, negative = inhibition” value was -5.44% [at 11.4 µM] (inactive). Turning to `CCn1nnnc1SCC(=O)NC1CCCC1`, the “activity, negative = inhibition” value is -18.8% (inactive). Still for that read-out and setting: next, `CCN(CC)c1ccc2cc(C(C)=O)c(=O)oc2c1`: -19.1% (inactive).

Take `NS(=O)(=O)c1ccc(N=Nc2ccc(O)c(C(=O)O)c2)cc1`: the activity, negative = inhibition is -11.8% [at 11.4 µM] (inactive). Same read-out and setting: next, `C[C@@H](C(=O)O)c1ccc(C(=O)c2cccs2)cc1`: -4.04% [at 25.6 µM] (inactive). As to `Nc1ccc2[nH]cc(CCC(=O)O)c2c1`, the activity, negative = inhibition was -1.6% [at 11.4 µM] (inactive). Still for that read-out and setting: next, `Cc1ccc(CNC(=O)Cn2c(=O)oc3ccccc32)o1`: 1.22% [at 11.4 µM] (inactive). In the case of `O=C(CCN1C(=O)c2cccc3cccc(c23)C1=O)N1CCN(Cc2ccc3c(c2)OCO3)CC1`, the AC50 was 1 µM (active). Consider `COc1ccc(NC(=O)C2CC(=O)NC3=C2C(=O)CC(C)(C)C3)cc1` (centres undefined), for which the “activity, negative = inhibition” value is -22.9% (inactive). As to `Nc1ccc(CCNc2ncnc3c2ncn3[C@@H]2O[C@@H](CO)[C@H](O)[C@@H]2O)cc1`, the AC50 is 25.1 µM (active). `COc1cccc(C2=NOC(C(=O)NCCN3CCOCC3)C2)c1` (centres undefined): the “activity, negative = inhibition” value was -24.1% (inactive). Regarding `CCCn1nnnc1-c1cc(Cl)cc(Cl)c1`, the activity, negative = inhibition is 29.9% [at 2.29 µM] (inactive). For the compound `CN(C(=O)COc1cccc(Br)c1)C1CCS(=O)(=O)C1` (centres undefined), the “activity, negative = inhibition” value is -25.4% (inactive). For the compound `COc1ccc(NC(=O)c2cc3n(n2)C(C(F)(F)F)CC(c2ccc4c(c2)OCO4)N3)cc1OC` (centres undefined), the “activity, negative = inhibition” value was -24.1% (inactive).

In the case of `COc1ccccc1OCCN1C(=O)S/C(=C\c2ccco2)C1=O`, the AC50 is 14.1 µM (active). As for `COc1ccc(C(=O)NN)cc1COc1ccc(Br)cc1`, the concentration at half-maximal activity (AC50) was 1.26 µM (active).

As to `Cc1cc(C(=O)N[C@H](c2ccccc2)[C@@]2(C)C[C@@H]2[C@@H](C)C(=O)Nc2ccc3ccccc3c2)n(C)n1`, the concentration at half-maximal activity (AC50) was 0.794 µM (active). In the case of `CCOc1cc(CNCCc2ccc(S(N)(=O)=O)cc2)ccc1OCc1ccc(Cl)cc1`, the concentration at half-maximal activity (AC50) is 0.398 µM (active).
